Measured values taken from PubChem BioAssay (NCI).
Compounds without any hit were thinned out: in the full panel of roughly 79,000, 15% have a hit. Active and inactive are the calls of the source. Cut-off read from the data, not from the text of the source: active = growth inhibition above about 70%; inactive = the rest.

Legend:
[1] = NCI Yeast Anticancer Drug Screen. Data for the rad50 strain (AID 155);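 note: 0% = growth of vehicle-only cultures of the same strain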; settings: S. cerevisiae rad50 strain growth inhibition, stronger effect = higher value
Outline: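 Relative growth inhibition (compound vs vehicle) was measured in yeast with a defined repair-gene alteration.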

[2] = NCI Yeast Anticancer Drug Screen. Data for the mec2-1 strain (AID 157); settings: S. cerevisiae mec2-1 strain, stronger effect = higher value
Outline: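 Mutant yeast (mec2-1) grown with compound; growth inhibition relative to vehicle control reported.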

[3] = NCI Yeast Anticancer Drug Screen. Data for the sgs1 mgt1 strain (AID 161);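 note: 0% = growth of cultures given vehicle only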; settings: S. cerevisiae sgs1 mgt1 strain, stronger effect = higher value
Outline: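 Percent growth inhibition was derived by comparing compound-exposed mutant yeast with vehicle-exposed cultures. The strain carries alterations in DNA damage repair.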

[4] = NCI Yeast Anticancer Drug Screen. Data for the cln2 rad14 strain (AID 165);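 note: 0% = growth equal to vehicle treated cultures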; settings: S. cerevisiae cln2 rad14 strain, stronger effect = higher value
Outline: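 Readout is yeast growth inhibition versus vehicle-treated controls, using a strain with cln2 and rad14 alterations exposed to compound.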

[5] = NCI Yeast Anticancer Drug Screen. Data for the bub3 strain (AID 167); settings: S. cerevisiae bub3 mutant strain, stronger effect = higher value
Outline: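 Screening used yeast with an engineered genetic alteration affecting cell cycle control. Compound-exposed cultures were compared with vehicle cultures, and reduced growth was taken as inhibition.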

[6] = NCI Yeast Anticancer Drug Screen. Data for the mlh1 rad18 strain (AID 175); settings: S. cerevisiae mlh1 rad18 strain growth inhibition, stronger effect = higher value
Outline: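 Genetically defined yeast (DNA repair-deficient) exposed to compounds; growth inhibition determined relative to vehicle.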

[7] = at 5.0 µM (retest, dose inferred, filed as 0.5)
[8] = at 50.0 µM (retest, dose inferred, filed as 5.0)

Measured: growth inhibition

COc1ccc(C(c2ccccc2C(=O)O)c2ccc(OC)c3ccccc23)c2ccccc12
inactive: [1]; [7] 47% | [1]; at 50.0 µM 59.6%
active: [1]; [8] 94% | [2]; [7] 70% | [2]; [8] 96% | [2]; at 50.0 µM 88.8% | [3]; [7] 97% | [3]; [8] 96% | [3]; at 50.0 µM 87.8% | [4]; [7] 96% | [4]; [8] 95% | [4]; at 50.0 µM 89% | [5]; [7] 94% | [5]; [8] 95% | [5]; at 50.0 µM 89.8% | [6]; [7] 97% | [6]; [8] 96% | [6]; at 50.0 µM 88.7%

O=[N+]([O-])c1cccc(S(=O)(=O)Nc2cccc3ccccc23)c1
inactive: [1]; [7] 4% | [2]; [7] 1% | [3]; [7] 2% | [4]; [7] 4% | [5]; [7] 1% | [6]; [7] -3%
active: [1]; [8] 97% | [1]; at 50.0 µM 99% | [2]; [8] 98% | [2]; at 50.0 µM 99.2% | [3]; [8] 97% | [3]; at 50.0 µM 99.2% | [4]; [8] 98% | [4]; at 50.0 µM 99.2% | [5]; [8] 97% | [5]; at 50.0 µM 99.2% | [6]; [8] 97% | [6]; at 50.0 µM 98.7%

CC(=O)O[C@@H]1c2c(c3c(=O)c4cccc(O)c4c(=O)c=3c2=[N+]=[N-])[C@H](OC(C)=O)[C@@H](OC(C)=O)[C@]1(C)O
active: [1]; [7] 99% | [1]; [8] 99% | [1]; at 50.0 µM 92% | [2]; [7] 99% | [2]; [8] 99% | [2]; at 50.0 µM 93.7% | [3]; [7] 99% | [3]; [8] 99% | [3]; at 50.0 µM 93% | [4]; [7] 99% | [4]; [8] 99% | [4]; at 50.0 µM 91.3% | [5]; [7] 98% | [5]; [8] 99% | [5]; at 50.0 µM 91.4% | [6]; [7] 99% | [6]; [8] 99% | [6]; at 50.0 µM 91.6%

N#CC1(C#N)C(C#N)(C#N)C12CCCC2
inactive: [1]; [7] 5% | [1]; [8] 50% | [1]; at 50.0 µM 38.9% | [2]; [7] 4% | [2]; [8] 54% | [2]; at 50.0 µM 21.4% | [3]; [7] 4% | [3]; [8] 66% | [4]; [7] 1% | [4]; [8] 30% | [4]; at 50.0 µM 16.9% | [5]; [7] 4% | [5]; at 50.0 µM 12.4% | [6]; [7] 5% | [6]; at 50.0 µM 67.3%
active: [3]; at 50.0 µM 74% | [5]; [8] 81% | [6]; [8] 91%

C/C=C/C/C=C/CCC(=O)C1OC1C(N)=O (configuration not stated)
active: [1]; [7] 98% | [1]; [8] 99% | [1]; at 50.0 µM 92.3% | [2]; [7] 99% | [2]; [8] 99% | [2]; at 50.0 µM 93.3% | [3]; [7] 99% | [3]; [8] 99% | [3]; at 50.0 µM 93.3% | [4]; [7] 98% | [4]; [8] 99% | [4]; at 50.0 µM 91.4% | [5]; [7] 99% | [5]; [8] 98% | [5]; at 50.0 µM 91.8% | [6]; [7] 99% | [6]; [8] 99% | [6]; at 50.0 µM 91.8%

CNC1c2ccccc2C(=O)c2cc3c(cc21)OCCOCCOCCOCCO3 (configuration not stated)
inactive: [1]; [7] -10% | [1]; [8] 7% | [1]; at 50.0 µM 11.8% | [2]; [7] -4% | [2]; [8] -12% | [2]; at 50.0 µM 8.1% | [3]; [7] -10% | [3]; [8] -12% | [3]; at 50.0 µM 12.1% | [4]; [7] -25% | [4]; [8] -12% | [4]; at 50.0 µM 40.8% | [5]; [7] -13% | [5]; [8] -2% | [5]; at 50.0 µM 20.8% | [6]; [7] -6% | [6]; [8] 1% | [6]; at 50.0 µM 27.2%

Cc1ccccc1N=Nc1sc(N)nc1-c1ccccc1
inactive: [1]; [7] -6% | [1]; at 50.0 µM 33.5% | [2]; [7] 8% | [2]; at 50.0 µM 22.2% | [3]; [7] -2% | [3]; at 50.0 µM 54.8% | [4]; [7] -1% | [4]; at 50.0 µM -4.85% | [5]; [7] -7% | [5]; at 50.0 µM 30.6% | [6]; [7] -1% | [6]; at 50.0 µM 43.7%
active: [1]; [8] 94% | [2]; [8] 98% | [3]; [8] 95% | [4]; [8] 88% | [5]; [8] 98% | [6]; [8] 95%

O=[N+]([O-])c1ccc2nc(-c3ccccn3)[nH]c2c1
inactive: [1]; [7] -2% | [1]; [8] 27% | [2]; [7] 1% | [2]; [8] 5% | [3]; [7] -13% | [3]; [8] 17% | [4]; [7] -12% | [4]; [8] -3% | [5]; [7] -25% | [5]; [8] 16% | [6]; [7] -38% | [6]; [8] 42%
active: [1]; at 50.0 µM 86.3% | [2]; at 50.0 µM 87% | [3]; at 50.0 µM 73.6% | [4]; at 50.0 µM 77.3% | [5]; at 50.0 µM 88.6% | [6]; at 50.0 µM 88.5%

O=C1C(=Cc2ccccc2O)N=C(c2ccccc2)N1n1c(-c2ccccc2)nc2ccccc2c1=O
active: [3]; at 50.0 µM 75.7% | [5]; at 50.0 µM 80.2% | [6]; at 50.0 µM 73.3%
inactive: [1]; [7] 5% | [1]; [8] 31% | [1]; at 50.0 µM 58% | [2]; [7] -3% | [2]; [8] 22% | [2]; at 50.0 µM 49.2% | [3]; [7] 0% | [3]; [8] 24% | [4]; [7] 8% | [4]; [8] 33% | [4]; at 50.0 µM 50.3% | [5]; [7] -13% | [5]; [8] 45% | [6]; [7] 11% | [6]; [8] 39%
